Coupling enz = qHTS Assay for Inhibitors of Fructose-1,6-bisphosphate Aldolase from Giardia Lamblia: Coupling assay counterscreen; coupling enzyme system counterscreen, AmpLite Red fluorescence; activity change, negative = inhibition, % at 58.2 µM, hits read low; actives 0.67% (n = 290,000); AID 2472, 2010; in the data active means activity change below about -30%
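Fluorescence at 525 nm excitation and 598 nm emission measured inhibition of the coupled detection system without aldolase. Compounds (at 57.5 uM final) were preincubated 10 min at room temperature with coupling enzyme reagent before a 20 min substrate/AmpLite Red step.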
Sfp PPTase inh = qHTS Assay for Inhibitors of Bacillus subtilis Sfp phosphopantetheinyl transferase (PPTase) | Biochemical Sfp PPTase activity, qHTS | actives 3.5% (n = 310,000) | Potency, µM, most hits filed as inhibitors | AID 1490, 2009 | 4'-phosphopantetheinyl transferase ffp (Bacillus subtilis), Q9F4F7;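 further: the enzyme is Sfp with the accession as filed and its product quenches rhodamine fluorescence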
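Fluorescence-quenching assay: 15 nM Sfp-PPTase preincubated 15 min at room temperature with compound, then 5 uM rhodamine-CoA and 12.5 uM BHQ-2-labelled YbbR peptide added. Fluorescence (ex 525/em 598 nm) read at start and after 30 min; difference gives rate.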
Tau fluor counter = Counterscreen qHTS for Inhibitors of Tau Fibril Formation, Fluorescence Polarization; tau K18 P301L Alexa594 fluorescence, heparin fibrillization; Potency, µM (highest dose often 57.7 µM); actives 0.93% (n = 280,000); AID 1463, 2008; further: nearly all actives have a fitted effect of over 55% in size
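Human tau K18 P301L (15 uM unlabeled, 0.24 uM Alexa 594-labeled) in 100 mM sodium acetate pH 7 with 20 uM heparin, 6 hr at 37 C. ThT 30 uM added, 1 hr ambient; Alexa 594 FP and total fluorescence read at 555/632 nm.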
G9a block = qHTS Assay for Inhibitors of Histone Lysine Methyltransferase G9a; G9a H3K9 monomethylation, AlphaScreen, 2 h; actives 8.8% (n = 350,000); AID 504332, 2011; Potency, µM (highest dose often 102 µM), actives largely listed as inhibitors; further: nearly all actives have a fitted effect of over 75% in size
Target sequence (Q96KQ7 913-1193 limits assumed): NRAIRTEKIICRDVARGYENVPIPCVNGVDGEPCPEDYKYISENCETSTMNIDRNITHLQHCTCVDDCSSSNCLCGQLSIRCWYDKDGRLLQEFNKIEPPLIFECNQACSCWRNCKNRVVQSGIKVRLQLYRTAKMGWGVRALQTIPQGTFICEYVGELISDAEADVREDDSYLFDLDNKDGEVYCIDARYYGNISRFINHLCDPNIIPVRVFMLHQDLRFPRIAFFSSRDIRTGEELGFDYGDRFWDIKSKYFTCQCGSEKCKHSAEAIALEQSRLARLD
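Quantitative HTS format: methyltransferase activity on a biotin-tagged H3K9 peptide is measured by AlphaScreen, using a rabbit anti-monomethyl-H3K9 antibody with streptavidin donor and anti-IgG acceptor beads. Final levels are 20 nM enzyme, 500 nM peptide, 20 uM SAM; 2 h RT.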
Tau FP inhib = qHTS for Inhibitors of Tau Fibril Formation, Fluorescence Polarization; Microtubule-associated protein tau (Homo sapiens), P10636; K18 P301L tau heparin fibrillization, Alexa594 FP, 6 h; Potency, µM (top dose mostly 57.7 µM), usual class: inhibitors; actives 0.39% (n = 280,000); AID 1468, 2008; further: nearly all actives have a fitted effect of over 55% in size
Target sequence (P10636 561-689 P618L limits assumed): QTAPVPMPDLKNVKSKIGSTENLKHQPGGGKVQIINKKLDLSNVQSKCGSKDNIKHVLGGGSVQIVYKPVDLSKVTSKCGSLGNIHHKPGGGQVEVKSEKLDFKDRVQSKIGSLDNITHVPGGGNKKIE
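FP of Alexa 594-tau after heparin (20 uM) induction. Substrate: human K18 P301L, 15 uM unlabeled, 0.24 uM labeled. Buffer 100 mM sodium acetate pH 7. 6 hr, 37 C.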
Tau ThT inhib = qHTS for Inhibitors of Tau Fibril Formation, Thioflavin T Binding. recombinant tau K18 P301L (four-repeat tau fragment), heparin-induced fibrillization, ThT fluorescence. Potency, µM (titrated, usually from 57.4 µM), usual class: inhibitors. actives 2.1% (n = 270,000). AID 1460, 2008; further: nearly all actives have a fitted effect of over 55% in size
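Recombinant human tau K18 fragment […] carrying P301L, 15 uM unlabeled plus 0.24 uM Alexa 594-labeled, was fibrillized with 20 uM heparin in 100 mM sodium acetate pH 7 for 6 hr at 37 C; 30 uM ThT fluorescence read after 1 hr.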
Hits are given with their value; - = inactive; ? = inconclusive; . = no result shown; ! = a repeat was not active; [ ] = remark or other dose. Only some compounds are listed: those with a hit (about 11% of all), similar ones and a draw of the others. Unless noted, the call rests on the fitted dose curve; in most records, active means well fitted curve in the direction sought with a large enough effect; inconclusive means small, poorly fitted or top-dose-only effect, or another doubt; inactive means no such curve, though single readings can be large; an effect the other way counts as inactive or inconclusive.

SMILES	Coupling enz	Sfp PPTase inh	Tau fluor counter	G9a block	Tau FP inhib	Tau ThT inhib
O=c1c(-c2ccc(Cl)cc2)nc2cnc(N3CCOCC3)nc2n1CCc1ccccc1	-	-	.	-[0.501 µM]	.	.
CCC(C)(C)NS(=O)(=O)c1cc(-c2cc(C)no2)ccc1C	.	.	-	-	-	-
COc1ccc(CNc2nc(-c3ccco3)nn2S(=O)(=O)c2ccc(Cl)cc2)cc1OC	.	.	-	?	-	-
CC(=O)N1c2ccc(S(=O)(=O)N3CCC(C(=O)Nc4cccc(Cl)c4C)CC3)cc2CC1C (stereo not drawn)	.	.	-	-	-	-
COc1ccccc1N(C(=O)c1ccncc1)c1nc(-c2ccc([N+](=O)[O-])cc2)cs1	-	-	?	10µM	-	?
CCCCC1=CC2=C(OC(C)=O)C(=O)C(C)(OC(=O)C3CCCC3)C(=O)C2=CO1 (stereo not drawn)	-	-	?	.	?	28µM
CCN(CC)CCNC(=O)c1ccc(NC(=O)C2CC(=O)N(c3ccc4c(c3)OCCO4)C2)cc1 (stereo not drawn)	.	.	.	39.8µM	.	.
CCCCC(=O)Nc1ncc([N+](=O)[O-])s1	-	-	-	?	-	-
O=C(NC(=S)Nc1cccc2ncccc12)c1ccco1	-	-	-	45µM	-	-
CCCCNC(=O)c1cc2c(C)cc(C)cc2[nH]1	-	-	-	50.1µM	-	.
CCOc1cccc2sc(Cl)nc12	-	?	-	?	-	-
C/C(N)=C(/C#N)C(=O)COC(=O)c1ccc(C#N)cc1	-	-	-	22µM	-	-
O=C(CNC(=O)c1ccco1)OCC(=O)c1ccc2c(c1)CCCC2	-	-	-	50µM	-	?
Cc1cc(C)c2c(n1)sc1c(O)cc(=O)[nH]c12	-	?	-	-[12.7 µM]	-	-
COCCn1c(C)cc(O)c(C(c2ccccc2)N2CCN(c3ccccc3)CC2)c1=O (stereo not drawn)	.	.	-	?	-	?
Cc1ccc(-c2nc(CN3CCCCC3c3cccc(F)c3)c(C)o2)o1 (stereo not drawn)	-	-	-	39.8µM	-	-
COc1ccc(-c2c(C#N)c(N)nc3sc(C(=O)c4ccccc4)c(N)c23)cc1	-	-	-	50µM	-	-
O=C(N1CCOCC1)N(CCN1CCOCC1)Cc1cccc2ccccc12	-	-	-	-[12.7 µM]	-	-
O=C(C[n+]1ccccc1)Nc1ccccc1Br	-	-	-[2.34 µM]	0.316µM	-	-
Oc1ccc(/C=C/c2cc(O)cc(O)c2)cc1	-	-	?	7.9µM!	?	10µM
Cc1n[nH]c(=O)c2c(NC(=O)CSc3ccccc3Cl)oc(C)c12	.	.	.	32µM	.	.
Cc1ccc(C(=O)Oc2coc(CSc3nnc(NC(=O)c4cccs4)s3)cc2=O)cc1	-	-	-	13µM	-	-
Cc1cc(C)cc(NC(=O)Nc2c[nH]c(=O)[nH]c2=O)c1	.	.	-	-	-	-
CCOc1ccccc1C(=O)Nc1cc(OC)ccc1OC	-	?	?	?	-	?
CN(C(=O)CSc1cn(CC(=O)N2CCCC2)c2ccccc12)c1ccccc1	.	.	-	-	-	-
SMILES	Coupling enz	Sfp PPTase inh	Tau fluor counter	G9a block	Tau FP inhib	Tau ThT inhib
C/C=C(\C)C(=O)NCCN1C2=NC[C@@H](Cc3ccccc3)N2C[C@H]1Cc1ccc(O)cc1	-	-	-	.	-	-
CC(C)c1ccc(Nc2cc(C(=O)NC3CCCCC3)c3ccccc3n2)cc1	.	.	-	-	-	-
COc1cccc(Nc2nc(-c3ccc4c(c3)OCCO4)cs2)c1	-	-	11µM[quencher]	?	-	7.1µM
COc1cc(NC(=O)c2cc(S(=O)(=O)N3CCCCC3)c[nH]2)cc(OC)c1	-	-	.	.	.	.
COc1ccc(Nc2nc3ccccc3s2)cc1	-	-	-	.	-	-
CCC(=O)Nc1ccc(OCc2nc3ccccc3s2)cc1	-	44.7µM	-	10µM	?	?
O=S(=O)(/N=C(/Nc1cccc2ccccc12)c1ccccc1)c1ccc(Br)cc1	.	-	.	-	.	.
CCOc1ccc(N(C(=O)c2ccc3c(c2)OCO3)C2C=CS(=O)(=O)C2)cc1 (stereo not drawn)	-	-	.	-	.	.
CCOC(=O)C1CCN(S(=O)(=O)c2ccc3[nH]c4c(c3c2)CCCC4)CC1	-	-	.	?	.	.
O=C(CSc1nnc(-c2ccc(F)cc2)o1)N1CCCCC1	-	-	.	-	.	.
C[C@@H](c1ccccc1)N1C(=O)[C@H]2[C@@H]3[C@H](O)C=CC(=O)[C@H]3CC[C@H]2C1=O	-	-	-[11.6 µM]	.	-[11.6 µM]	-[11.5 µM]
C[C@@H](/C=C/c1ccc2ccccc2c1)C1COC(=O)C[C@H]1O (stereo partly drawn)	-	-	.	.	.	.
CN(C)CC(=O)c1c(N)n(Cc2ccccc2)c(=O)n(C)c1=O	-	-	-	-	-	-
NC(=S)NNC(=O)Nc1cccc(Cl)c1	-	-	-	8.91µM	-	-
CCOc1cccc(C=NCCc2ccc(OC)c(OC)c2)c1O	-	-	.	.	.	.
COc1ccc(/C(O)=C2/C(=O)C(=O)N(CCN(C)C)C2c2ccc(C)cc2)cc1Cl (stereo not drawn)	-	-	-	89µM	-	-
CCCCC(=O)Nc1c(C(=O)N2CCN(c3ccccc3)CC2)oc2ccccc12	.	.	-	-	-	-
CCNC(=O)c1c(NC(=O)c2nc(S(=O)(=O)CC)ncc2Cl)sc2c1CCCC2	.	.	-	-	-	6.3µM
O=C(Nc1cc(-c2nc3cc(Cl)ccc3o2)ccc1Cl)c1cccc2ccccc12	.	.	-	-	-	-
O=S(=O)(c1ccccc1)c1nnn2c1nc(NCc1ccc(F)cc1)c1sccc12	.	.	-	-	?	?
Cc1cccc(-c2nsc(SCC(=O)c3ccc(Cl)cc3)n2)c1	-	-	-	-	-	?
Cn1c(CNC(=O)c2cccs2)n[nH]c1=S	-	-	-	28.2µM	-	-
COc1cccc(S(=O)(=O)NCc2ccc(C(=O)N3CCN(c4ccccc4)CC3)cc2)c1	.	-	.	63µM	.	.
